PubChem BioAssay (NCATS)
Several values for one entry are separate records, joined by “and”; a condition that tells them apart may be missing. Equal entries are not always repeated. Records with an inconclusive call do not appear. A call without a number means that no potency is given here. The source holds several records for some structures; these can differ, active in one and inactive in another. Activity calls are given as the source filed them. Unless noted, the call rests on the fitted dose curve; in most records, active means well fitted curve in the direction sought with a large enough effect; inconclusive means small, poorly fitted or top-dose-only effect, or another doubt; inactive means no such curve, though single readings can be large; an effect the other way counts as inactive or inconclusive.

Columns and labels:
[1] = High-throughput drug toxicity screening in the BPDCN cell line Cal-1 (AID 1224825; call rule not given here); details: Cal-1 BPDCN cell viability, qHTS; at 45.8 µM (top of the series) unless noted
In short: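 Percent activity derived from CellTiter-Glo luminescence, scaling DMSO to 100% and 9.2 uM final bortezomib to 0%. BPDCN Cal-1 cells (500/well, RPMI plus 10% FBS) incubated with compounds 48 hours at 37C before reading.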

[2] = qHTS assay for measurement of the activity of small molecule inhibitors on Zika virus induced Caspase-3 activity in human iPSC derived neural progenitor cells (hNPCs) (AID 1224857); further: nearly all actives have a fitted effect of over 65% in size; further: potency means the concentration at half of the fitted maximal effect
In short: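 Caspase-3/7 induction by a 6-hour ZIKV infection was quantified with a luminescent Caspase-Glo 3/7 reagent incubated 30 minutes at room temperature. Compounds were preincubated with hNPCs for 1 hour; inhibition was calculated against uninfected and infected control wells.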

[3] = qHTS assay for measurement of the activity of small molecule inhibitors on Zika virus induced Caspase-3 activity in human astrocytoma cells (AID 1224859)
In short: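 In SNB-19 cells plated at 250 cells/well and grown 16-20 h, compounds were applied 1 h before ZIKV (2 FFU/cell). Six hours later caspase-3/7 luminescence was recorded.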

[4] = qHTS Screen of the MIPE 4.0 Collection Against Ewings Sarcoma (RDES) (AID 1259252); further: nearly all actives have a fitted effect of over 35% in size; further: potency means the concentration at half of the fitted maximal effect
In short: (§1)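 After a 4 h attachment period in RPMI/5% FBS, cells were pin-dosed with test compounds; DMSO served as negative and 9.2 uM bortezomib (final) as positive control. Luminescent CellTiter-Glo signal at 48 h defined viability.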

[5] = qHTS Screen of the MIPE 4.0 Collection Against Ewings Sarcoma (TC71) (AID 1259253); further: potency means the concentration at half of the fitted maximal effect; nearly all actives have a fitted effect of over 40% in size
In short: as §1

[6] = qHTS Screen of the MIPE 4.0 Collection Against Ewings Sarcoma (EW8) (AID 1259255); further: nearly all actives have a fitted effect of over 35% in size; further: potency means the concentration at half of the fitted maximal effect
In short: as §1

[7] = qHTS Screen of the MIPE 4.0 Collection Against Ewings Sarcoma (TC32) (AID 1259256); further: nearly all actives have a fitted effect of over 45% in size; further: potency means the concentration at half of the fitted maximal effect
In short: as §1

[8] = qHTS assay to identify small molecule inhibitors of chordoma cells - UCH-1 (AID 1259355); further: nearly all actives have a fitted effect of over 55% in size
In short: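 800 cells/well, overnight attach; compounds pinned at 15 concs, then auranofin/camptothecin/doxorubicin/rubitecan/topotecan combo added; 48hr 37 C, 5% CO2; CellTiter-Glo, 30min RT, luminescence.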

[9] = qHTS assay to identify small molecule inhibitors of chordoma cells - UCH-2 (AID 1259356)

CCc1ccc(CCOc2ccc(CC3SC(=O)NC3=O)cc2)nc1 (configuration not stated)
viability (% of control) [1]: 100% | Potency [2]: inactive | Potency [3]: inactive | Potency [4]: 0.0148 µM (active) | Potency [5]: 0.296 µM (active) | Potency [6]: inactive | Potency [7]: inactive | Potency [8]: inactive | outcome [9]: inactive

CN1CCN(CCCN2c3ccccc3Sc3ccc(C(F)(F)F)cc32)CC1
viability (% of control) [1]: 77.3% | Potency [2]: inactive | Potency [3]: inactive | Potency [4]: 10.5 µM (active) | Potency [5]: 10.5 µM (active) | Potency [6]: 23.5 µM (active) | Potency [7]: 14.8 µM (active) | Potency [8]: inactive | outcome [9]: inactive

CNCc1ccc(-c2[nH]c3cc(F)cc4c3c2CCNC4=O)cc1
viability (% of control) [1]: 15.1% | Potency [2]: inactive | Potency [3]: inactive | Potency [7]: 16.6 µM (active)

COc1ccc(CCN2CCN(CCCc3ccccc3)CC2)cc1OC
viability (% of control) [1]: 64.5% | Potency [2]: inactive | Potency [3]: inactive | Potency [4]: inactive | Potency [7]: inactive

NNCCc1ccccc1
viability (% of control) [1]: 10.4% | Potency [2]: inactive and 26.4 µM (active) | Potency [3]: inactive | Potency [4]: 8.33 µM (active) | Potency [5]: 20.9 µM (active) | Potency [6]: 9.35 µM (active) | Potency [7]: 11.8 µM (active) | Potency [8]: inactive | outcome [9]: inactive

O=c1ncn2nc(Sc3ccc(F)cc3F)ccc2c1-c1c(Cl)cccc1Cl
viability (% of control) [1]: 45.3% | Potency [2]: inactive | Potency [3]: inactive | Potency [4]: 20.9 µM (active) | Potency [7]: inactive

CCOc1ccn(-c2ccc(F)cc2)c(=O)c1C(=O)Nc1ccc(Oc2ccnc(N)c2Cl)c(F)c1
viability (% of control) [1]: 23.7% | Potency [2]: inactive | Potency [3]: inactive | Potency [4]: 23.5 µM (active) | Potency [7]: 23.5 µM (active)

C[C@]12CCC(=O)C=C1CC[C@@H]1[C@@H]2[C@@H](O)C[C@@]2(C)[C@H]1CC[C@]2(O)C(=O)CO
Potency [2]: inactive | Potency [3]: inactive

Cc1n[nH]c(C)c1Cc1sc2c(c1C(=O)N1C[C@H](O)CO1)c(=O)n(C)c(=O)n2CC(C)C
viability (% of control) [1]: 96.6% | Potency [2]: inactive | Potency [3]: inactive | Potency [4]: inactive | Potency [5]: 0.166 µM (active) | Potency [6]: inactive | Potency [7]: 0.105 µM (active)

COc1ccc(COc2cc3oc(=O)c4cc(C(C)O)ccc4c3cc2OC)cc1 (configuration not stated)
viability (% of control) [1]: 33.4% | Potency [2]: inactive | Potency [3]: inactive | Potency [4]: 13.2 µM (active) | Potency [5]: 23.5 µM (active) | Potency [6]: 20.9 µM (active) | Potency [7]: 20.9 µM (active)
